PubChem BioAssay (NCATS)
Results filed as inconclusive are left out. Active and inactive are the calls of the source. Calls come from the whole dose curve; as a rule, active = well fitted inhibition curve with a large enough effect; inconclusive = small, poorly fitted or top-dose-only effect; inactive = flat fitted curve, though single readings scatter.

Legend:
Assay in all cases: qHTS profiling for inhibitors of Plasmodium falciparum proliferation (AID 504749); note: nearly all actives have a fitted effect of over 60% in size
Settings in all cases: P. falciparum in erythrocytes, SYBR Green DNA, 72 h; series mostly up to 28.7 µM
CP252 = test system: CP252
Summary of the method: (§1)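 Quantitative HTS: compounds pinned into medium, infected erythrocytes added (0.3% parasitemia, 2.5% hematocrit), 72 h culture at 37 C under 5% CO2. Saponin/Triton lysis with SYBR Green I, overnight RT, then fluorescence read.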

CP256 = test system: CP256
Summary of the method: as §1

CP260 = test system: CP260
Summary of the method: as §1

CP262 = test system: CP262
Summary of the method: as §1

CP265 = test system: CP265
Summary of the method: as §1

CP266 = test system: CP266
Summary of the method: as §1

CP268 = test system: CP268
Summary of the method: as §1

CP269 = test system: CP269
Summary of the method: as §1

CP286 = test system: CP286
Summary of the method: as §1

CP291 = test system: CP291
Summary of the method: as §1

CP297 = test system: CP297
Summary of the method: as §1

CP305 = test system: CP305
Summary of the method: as §1

CP315 = test system: CP315
Summary of the method: as §1

CP325 = test system: CP325
Summary of the method: as §1

CP329 = test system: CP329
Summary of the method: as §1

CP335 = test system: CP335
Summary of the method: as §1

DFO2036 = test system: DFO2036
Summary of the method: as §1

DIV17 = test system: DIV17
Summary of the method: as §1

DIV30 = test system: DIV30
Summary of the method: as §1

DIV14 = test system: DIV14
Summary of the method: as §1

Measured: Potency
Potency is the fitted concentration of half-maximal effect.

NC[C@H](O)c1ccc(O)c(O)c1
not listed: DIV14
inactive: all other assays above

CNC[C@H](O)c1cccc(O)c1
not listed: CP315 | CP335
inactive: all other assays above

NC(=O)c1cnccn1
inactive: all assays above

Nc1nc2ccc(OC(F)(F)F)cc2s1
not listed: DIV14
inactive: all other assays above

CCOC(=O)C1=C[C@]2(CC)CCCN3CCc4c(n1c1ccccc41)[C@@H]32
active: CP265 10 µM | CP269 13.5 µM | CP297 13.5 µM | DIV14 12 µM | DIV17 15.1 µM | DIV30 13.5 µM
inactive: CP262

Clc1ccc(Nc2nnc(Cc3ccncc3)c3ccccc23)cc1
not listed: CP260 | CP286 | CP335 | DIV17 | DIV30 | DIV14
inactive: all other assays above

NC(N)=NC(=O)c1nc(Cl)c(N)nc1N
inactive: CP252 | CP262 | CP266 | CP297 | CP315 | CP329
active: CP265 11.2 µM | DIV14 9.53 µM | DIV17 6.75 µM

CC(C)NCC(O)COc1ccc(COCCOC(C)C)cc1 (stereo not given)
not listed: CP260
inactive: all other assays above

Cc1oncc1C(=O)Nc1ccc(C(F)(F)F)cc1
not listed: CP260 | CP265 | DIV17
inactive: all other assays above

Cc1c(C)c2c(c(C)c1O)CCC(C)(COc1ccc(CC3SC(=O)NC3=O)cc1)O2 (stereo not given)
active: DIV14 15.1 µM
not listed: CP265 | CP269 | CP297 | DIV17 | DIV30
inactive: all other assays above

C1COC(NC(C2CC2)C2CC2)=N1
inactive: CP262 | CP266 | CP268 | CP269 | CP286 | CP297 | CP305 | CP315 | CP335 | DIV30

Cc1cc2c(C(C)C)c(O)c(O)c(C=O)c2c(O)c1-c1c(C)cc2c(C(C)C)c(O)c(O)c(C=O)c2c1O
active: CP256 11.2 µM | CP265 12.6 µM

OC(CN1CCC(Cc2ccc(F)cc2)CC1)c1ccc(Cl)cc1 (stereo not given)
inactive: CP252 | CP262 | CP266 | CP315 | CP325 | CP329
active: CP260 3.16 µM | CP286 3.55 µM | CP335 3.79 µM | DIV14 1.07 µM | DIV17 0.953 µM | DIV30 1.9 µM

Oc1ccc(C2CNCCc3c2cc(O)c(O)c3Cl)cc1 (stereo not given)
not listed: CP286
inactive: all other assays above

CCCc1nn(C)c2c(=O)[nH]c(-c3cc(S(=O)(=O)N4CCN(C)CC4)ccc3OCC)nc12
not listed: CP291 | DIV30
inactive: all other assays above

CN1CCN(CCCN2c3ccccc3Sc3ccc(C(F)(F)F)cc32)CC1
active: CP252 14.1 µM | CP260 10 µM | CP269 15.1 µM | CP286 12.6 µM | CP335 5.36 µM | DFO2036 8.91 µM | DIV14 8.49 µM | DIV17 7.57 µM | DIV30 16.9 µM

Cc1ccccc1C(OCCN(C)C)c1ccccc1 (stereo not given)
inactive: CP262 | CP266 | CP269 | CP297
active: DIV14 6.75 µM | DIV17 7.57 µM

O=NN(CCCl)C(=O)NCCCl
not listed: CP286 | CP335 | DFO2036
inactive: all other assays above

NCCc1ccc(O)c(O)c1
not listed: CP256
inactive: all other assays above

C#Cc1cccc(Nc2ncnc3cc(OCCOC)c(OCCOC)cc23)c1
active: DIV14 8.49 µM | DIV17 15.1 µM
inactive: CP262 | CP265 | CP266 | CP305 | CP315 | CP329

O=c1n(CCCN2CCN(c3cccc(Cl)c3)CC2)nc2ccccn12
not listed: CP262
inactive: all other assays above

O=C1CCc2cc(OCCCCc3nnnn3C3CCCCC3)ccc2N1
not listed: CP252 | CP256 | CP262 | CP265 | DFO2036
inactive: all other assays above

NNCCc1ccccc1
not listed: CP262 | CP266
inactive: all other assays above

Cn1cnc([N+](=O)[O-])c1Sc1ncnc2nc[nH]c12
not listed: CP252 | CP265 | DIV17
inactive: all other assays above

CCOC(=O)C1=C[C@@]2(CC)CCCN3CCc4c(n1c1ccccc41)[C@H]32
active: CP262 12 µM | CP268 10.7 µM | CP269 10.7 µM | CP291 13.5 µM | CP297 12 µM | CP305 13.5 µM | CP325 9.53 µM | CP335 12 µM | DIV14 13.5 µM | DIV17 7.57 µM | DIV30 12 µM

CCCc1nc2c(C)cc(-c3nc4ccccc4n3C)cc2n1Cc1ccc(-c2ccccc2C(=O)O)cc1
active: CP260 6.31 µM | CP286 11.2 µM | CP335 6.01 µM | DIV17 0.675 µM
inactive: CP256 | CP262 | CP266 | CP305 | CP315 | CP325 | CP329

CC(C)C[C@H](NC(=O)[C@@H](O)[C@H](N)Cc1ccccc1)C(=O)O
active: CP252 6.31 µM | CP256 5.62 µM | CP260 4.47 µM | CP265 11.2 µM | CP268 13.5 µM | CP269 9.53 µM | CP286 5.01 µM | CP291 5.36 µM | CP297 8.49 µM | CP305 6.01 µM | CP315 12 µM | CP325 6.75 µM | CP335 6.01 µM | DFO2036 5.62 µM | DIV14 4.78 µM | DIV17 6.75 µM | DIV30 6.01 µM
inactive: CP262

CCOC(=O)N1CCC(=C2c3ccc(Cl)cc3CCc3cccnc32)CC1
active: CP252 2 µM | CP260 12.6 µM | CP265 10 µM | CP297 13.5 µM | DIV14 7.57 µM | DIV17 9.53 µM | DIV30 13.5 µM
inactive: CP262 | DFO2036
